Bioassay records: PubChem BioAssay, several laboratories
14-3-3 Bad inh: disrupts binding of bovine 14-3-3 zeta to phospho-Bad peptide | P63103 | TR-FRET 14-3-3zeta/Dy647-pBad peptide displacement, 1 h | inhibition, % at 21.7 µM | 220,000 compounds, 0.71% hits | AID 781;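 active = inhibition above about 70%, limit read from the data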
bovine MsrA act: bovine methionine sulfoxide reductase A activation; purified bovine MsrA, absorbance read-out; activation, % at 10.6 µM; 360,000 compounds, 0.3% hits; AID 602163; in the data active = activation above about 7.5%
pCIP destab: lowers stability of the mouse p/CIP coactivator protein; Q05BA5; F442A p/CIP-EGFP cells, EGFP fluorescence, 16 h; decrease of EGFP signal, % at 10 µM; 290,000 compounds, 0.01% hits;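 active = EGFP signal decrease of at least 30% at 10 µM or well 3 SD below plate mean, unless failing retest; inactive = the rest, including hits failing retest or dose response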
Target sequence (Q05BA5 1-1403): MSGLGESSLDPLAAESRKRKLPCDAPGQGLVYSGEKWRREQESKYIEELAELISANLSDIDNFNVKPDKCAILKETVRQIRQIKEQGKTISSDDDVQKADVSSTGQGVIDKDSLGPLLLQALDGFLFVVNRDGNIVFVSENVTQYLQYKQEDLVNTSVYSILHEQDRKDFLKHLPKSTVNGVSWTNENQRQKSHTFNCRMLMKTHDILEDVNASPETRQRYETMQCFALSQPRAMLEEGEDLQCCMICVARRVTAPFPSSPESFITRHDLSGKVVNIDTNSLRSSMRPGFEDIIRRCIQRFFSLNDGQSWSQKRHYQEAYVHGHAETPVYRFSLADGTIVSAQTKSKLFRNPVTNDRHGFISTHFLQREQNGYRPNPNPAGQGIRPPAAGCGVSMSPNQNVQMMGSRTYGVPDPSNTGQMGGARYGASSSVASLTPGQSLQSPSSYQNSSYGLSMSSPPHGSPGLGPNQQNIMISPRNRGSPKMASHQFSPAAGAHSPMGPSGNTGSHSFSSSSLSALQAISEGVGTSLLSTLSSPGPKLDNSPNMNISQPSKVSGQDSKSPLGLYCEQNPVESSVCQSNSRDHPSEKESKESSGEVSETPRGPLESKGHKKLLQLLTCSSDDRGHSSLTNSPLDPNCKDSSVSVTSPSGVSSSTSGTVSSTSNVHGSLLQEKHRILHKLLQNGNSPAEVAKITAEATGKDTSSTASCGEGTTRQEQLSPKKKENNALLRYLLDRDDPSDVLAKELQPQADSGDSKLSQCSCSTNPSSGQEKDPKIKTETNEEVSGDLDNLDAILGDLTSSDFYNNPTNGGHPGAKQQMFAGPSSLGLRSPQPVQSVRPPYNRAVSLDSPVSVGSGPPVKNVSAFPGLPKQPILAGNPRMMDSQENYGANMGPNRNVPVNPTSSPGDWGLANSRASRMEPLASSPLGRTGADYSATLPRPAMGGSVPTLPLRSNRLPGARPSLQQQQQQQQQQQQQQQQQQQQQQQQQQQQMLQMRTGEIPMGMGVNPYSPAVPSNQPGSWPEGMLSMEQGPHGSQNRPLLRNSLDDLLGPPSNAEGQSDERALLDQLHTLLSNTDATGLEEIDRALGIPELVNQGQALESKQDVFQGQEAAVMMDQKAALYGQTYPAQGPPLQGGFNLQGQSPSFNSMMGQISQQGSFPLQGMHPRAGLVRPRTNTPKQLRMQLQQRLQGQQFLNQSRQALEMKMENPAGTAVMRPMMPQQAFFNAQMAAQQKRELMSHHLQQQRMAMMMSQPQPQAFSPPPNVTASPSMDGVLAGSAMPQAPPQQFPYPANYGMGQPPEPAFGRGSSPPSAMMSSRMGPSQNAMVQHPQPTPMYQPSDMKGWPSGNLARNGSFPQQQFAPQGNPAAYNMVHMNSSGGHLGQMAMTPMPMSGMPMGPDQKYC
MsrA inh: inhibits bovine methionine sulfoxide reductase A; purified bovine MsrA, absorbance read-out; inhibition, % at 15.5 µM; 360,000 compounds, 0.75% hits; AID 651718
MsrA inh confirm: confirmation of bovine MsrA inhibitors; AID 651822; 2,300 compounds, 41% hits; purified bovine MsrA, absorbance read-out; inhibition, % at 15.5 µM; shares compounds with MsrA inh;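 also: coupled to thioredoxin reductase with NADPH and selenocystamine and DMSO as substrate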
Each line names hits and unclear results; the compound was inactive in the other large screens (follow-up assays come after a bar, where shown). Only some compounds are listed: those with a hit (about 1.4% of all), similar ones and a draw of the others. Rule as the data show it, unless noted: active = inhibition above about 4.5%; inactive = the rest.

NC(=S)N/N=C/C=C/c1ccccc1	MsrA inh 5.2 | MsrA inh confirm inactive
c1csc(-c2nnc(-c3ccc(N4CCOCC4)cc3)o2)c1	MsrA inh 5.2 | MsrA inh confirm inactive
CN1/C(=C/C=N/n2cnnc2)C(C)(C)c2ccccc21	MsrA inh 4.8 | MsrA inh confirm inactive
COc1cc(/C=N/NC(=O)c2ccc3c(c2)OCCO3)cc(Br)c1O	MsrA inh 5.2 (no result: 14-3-3 Bad inh) | MsrA inh confirm 5.3
CCOC(=O)c1ccc2c(c1)n(CCCS(=O)(=O)[O-])c(/C=C/c1ccc(Cl)cc1)[n+]2CC	MsrA inh 5.6 | MsrA inh confirm 5.4
COc1ccc(/C=C2\SC(=O)N(CCNC(=O)C3=COCCO3)C2=O)cc1	MsrA inh 8.5 (no result: 14-3-3 Bad inh, pCIP destab) | MsrA inh confirm inactive
COCCCNC(=O)CSc1nc2cc(S(=O)(=O)N3CCCCC3)ccc2o1	none (no result: 14-3-3 Bad inh, pCIP destab)
CCOC(=O)C(C)(C)CC#CCN(CC#Cc1ccccc1)S(=O)(=O)c1ccc(C)cc1	none (no result: 14-3-3 Bad inh, bovine MsrA act, pCIP destab)
CC(/C=N/Nc1nc(N2CCCCC2)nc(N2CCCCC2)n1)=C\c1ccccc1	none
COc1ccc(Nc2nc(C)c(C(C)=O)s2)cc1	MsrA inh 5.4 (no result: 14-3-3 Bad inh, pCIP destab) | MsrA inh confirm inactive
Nc1ncnc(NCc2ccccc2)c1[N+](=O)[O-]	MsrA inh 4.9 | MsrA inh confirm inactive
O=C(NCCN1C(=O)S/C(=C\c2ccccc2Cl)C1=O)C1=COCCO1	none (no result: 14-3-3 Bad inh, pCIP destab)
Cc1cc(C(=O)N/N=C/C=C/c2ccccc2)c(C)o1	MsrA inh 4.7 | MsrA inh confirm inactive
O=C(NCCN1C(=O)S/C(=C\c2ccccc2F)C1=O)C1=COCCO1	MsrA inh 4.8 (no result: 14-3-3 Bad inh, pCIP destab) | MsrA inh confirm inactive
CN(/N=C/c1cc(Br)cc(Br)c1O)c1cccc(C(F)(F)F)n1	MsrA inh 5.8 (no result: 14-3-3 Bad inh) | MsrA inh confirm inactive
Cc1ccsc1/C=N/NC(=O)c1ccc2c(c1)OCCO2	none
COCCn1c(=NC(=O)CSCC(=O)NC2CCCCC2)sc2cc(OC)ccc21	none
Cc1ccc2cc(C#N)c(SCc3nnc(-c4ccccc4[N+](=O)[O-])o3)nc2c1	none
O=c1oc2ccccc2cc1-c1ccc(O)cc1O	none
COc1cccc(OC)c1OCCCCN1CCCCC1	none (no result: 14-3-3 Bad inh)
CCC1SC2=NC(C)=C(C(=O)OCCOC)C(c3ccc(C(=O)OC)cc3)N2C1=O (stereo not drawn)	MsrA inh 4.9 | MsrA inh confirm inactive
COc1ccc(/C=N/N=C2\SC(CC(=O)O)C(=O)N2c2ccccc2)c(OC)c1 (stereo not drawn)	MsrA inh 4.7 | MsrA inh confirm 6.1
Cc1ccc(C(=O)NC(=S)Nc2ccc(N3CCOCC3)cc2)c(C)c1	none
Cn1ccnc1SCCC#N	none
O=C(NCCN1C(=O)S/C(=C\c2ccc(OC(F)F)cc2)C1=O)c1cnccn1	MsrA inh 5.1 | MsrA inh confirm inactive
CCOC(=O)/C(C#N)=C1/C=CN(C)C(C)=N1	MsrA inh 6.6 | MsrA inh confirm 6.0
Cn1cc(CCOCc2ccc(Br)cc2)c2ccccc21	none (no result: 14-3-3 Bad inh, bovine MsrA act, pCIP destab)
Cc1ccsc1/C=N/NC(=O)CNC(=O)c1ccco1	none
C/C(=N\NC(=O)CNC(=O)c1cccs1)c1ccc(Cl)c(Cl)c1	none (no result: 14-3-3 Bad inh)
CC1(C)Cc2c(sc(NC(=O)Cc3ccccc3)c2C#N)C(C)(C)N1	none (no result: 14-3-3 Bad inh, pCIP destab)
COc1ccc(-n2c(SCC(N)=O)nc3sc4c(c3c2=O)CCN(C)C4)cc1	MsrA inh 6.1 | MsrA inh confirm inactive
Cc1[nH]nc(Nc2ccc(Br)cc2)c1[N+](=O)[O-]	MsrA inh 5.4 | MsrA inh confirm inactive
COC(=O)c1cc2c(c3c4cc(F)ccc4n(S(=O)(=O)c4ccccc4)c13)C(=O)N(Cc1ccc(C(F)(F)F)cc1)C2	none (no result: 14-3-3 Bad inh, bovine MsrA act, pCIP destab)
CCS(=O)(=O)N1CCN(c2ccc([N+](=O)[O-])c(NCc3cccnc3)c2)CC1	MsrA inh 5.4 | MsrA inh confirm inactive
COC(=O)C1=C(C)N(Cc2cccc(C(F)(F)F)c2)C(=NCC2CC2)NC1c1ccccc1 (stereo not drawn)	none (no result: 14-3-3 Bad inh, bovine MsrA act, pCIP destab)
O=C(NCc1ccccc1)c1ccc(=O)oc1	MsrA inh 7.5 | MsrA inh confirm 6.2
CC1CN(C/C(=N\O)C23CC4CC(CC(C4)C2)C3)CC(C)O1 (stereo not drawn)	none (no result: 14-3-3 Bad inh)
O=C(c1ccco1)N(CCO)Cc1cc2cc3c(cc2[nH]c1=O)OCO3	MsrA inh 6.1 | MsrA inh confirm inactive
Cc1cc(S(=O)(=O)N2CCN(CC(=O)NCCc3cccs3)CC2)ccc1Br	none (no result: 14-3-3 Bad inh, pCIP destab)
CS(=O)(=O)c1ccc2nc(NC(=O)c3ccc(S(=O)(=O)NCC4CCCO4)cc3)sc2c1 (stereo not drawn)	MsrA inh 5.0 | MsrA inh confirm inactive
CCc1cc(-c2[nH]ncc2-c2ccc(OC)cc2)c(O)cc1O	MsrA inh 7.1 (no result: 14-3-3 Bad inh) | MsrA inh confirm inactive
CCOC(=O)CN1N=C(c2ccc(C)cc2)CCC1=O	none (no result: 14-3-3 Bad inh)
O=C(N/N=C/C=C/c1ccccc1)c1cccc(Br)c1	none
C[C@H]1CN(C(=O)OC(C)(C)C)CCN1c1ccc(N2CCS(=O)(=O)CC2)c(C#N)c1	none (no result: 14-3-3 Bad inh, bovine MsrA act, pCIP destab)
CC(C)c1cc(C(=O)N/N=C/C=C/c2ccccc2)n[nH]1	none
C/C(=N\Nc1ccc([N+](=O)[O-])cc1[N+](=O)[O-])C(C)C(C)C (stereo not drawn)	MsrA inh 16 | MsrA inh confirm 14
Cc1nc(N2CCOCC2)sc1C=O	MsrA inh 6.6 | MsrA inh confirm inactive
Cc1ccc(NC(=O)CSc2nnnn2C2CC2)cc1S(=O)(=O)N1CCOCC1	none (no result: 14-3-3 Bad inh, pCIP destab)
COC(=O)C1=C(C)N(C)C(=NCc2cccc(C(F)(F)F)c2)NC1c1ccc(F)cc1 (stereo not drawn)	none (no result: 14-3-3 Bad inh, bovine MsrA act, pCIP destab)
Cc1cc(C(=O)N/N=C/C=C/c2ccc([N+](=O)[O-])cc2)n[nH]1	MsrA inh 7.6 | MsrA inh confirm 7.9
CCNC(=O)c1cc2c(c(-c3cccc(-c4cncnc4)c3)n1)[C@@H](CCO)N(C(C)=O)C2	none (no result: 14-3-3 Bad inh, pCIP destab)
CN(C)c1ccc(/C=N/NC(=O)CNC(=O)c2ccc3c(c2)OCCO3)cc1	MsrA inh 5.1 | MsrA inh confirm 5.1
O=[N+]([O-])c1ccc(Nc2ccccc2O)c([N+](=O)[O-])c1	MsrA inh 5.7 (no result: 14-3-3 Bad inh, pCIP destab) | MsrA inh confirm 7.2
CN(C)C=NC(=O)/C(C#N)=C1\CCc2ccccc2N1	MsrA inh 6.3 | MsrA inh confirm inactive
CC(C)[C@H](NC(=O)c1ccccc1)C(=O)N1CCC[C@H]1C(=O)NCc1ccccc1	none (no result: 14-3-3 Bad inh, bovine MsrA act, pCIP destab)
O=C(NCc1ccco1)c1ccc(=O)oc1	MsrA inh 7.9 | MsrA inh confirm 6.2
CC(=O)COc1ccc2c(-c3ccccc3)cc(=O)oc2c1C	MsrA inh 19.1 (no result: 14-3-3 Bad inh) | MsrA inh confirm 21.8
CC(=O)Nc1ccc(N(CC(=O)NC2CCCCC2)C(=O)Cn2nnc(-c3ccccc3)n2)cc1	none (no result: 14-3-3 Bad inh)
CC(C)c1c(O)nc(SCC(=O)N2CCCCC2)[nH]c1=O	none (no result: 14-3-3 Bad inh)
Oc1ccc(/C=N/N=C/c2ccc(O)c(O)c2)cc1O	MsrA inh 4.7 (no result: 14-3-3 Bad inh) | MsrA inh confirm 6.4
C/C(=N\NC(=O)c1ccc(F)cc1)c1ccc(N2CCOCC2)cc1	none
COC(=O)c1cc2c(c3c4cc(OC)ccc4n(S(=O)(=O)c4ccccc4)c13)C(=O)N(Cc1ccc(C(F)(F)F)cc1)C2	none (no result: 14-3-3 Bad inh, bovine MsrA act, pCIP destab)
S=c1nc(-c2ccccc2Cl)n(Cc2cccnc2)c2c1CCCC2	MsrA inh 5.9 | MsrA inh confirm 4.7
CN1CCc2c(sc3nc(SCC(=O)NCc4ccco4)n(-c4ccccc4)c(=O)c23)C1	MsrA inh 6.4 (no result: 14-3-3 Bad inh) | MsrA inh confirm inactive
